In PubChem BioAssay AID624169 (The Scripps Research Institute Molecular Screening Center, 2012):
The whole screen tested about 360,000 compounds, of which about 2,400 (0.67%) were called active. This is one part of a sample in which actives are shown more often than they occur.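 Rule for the calls: active = activation above a run cutoff, the mean activation of all tested compounds plus 3 SD (cut at about 14% in these data); inactive = the rest.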

Target: 5-hydroxytryptamine receptor 2A (Mus musculus) (UniProt P35363)
Sequence (P35363 whole entry, looked up): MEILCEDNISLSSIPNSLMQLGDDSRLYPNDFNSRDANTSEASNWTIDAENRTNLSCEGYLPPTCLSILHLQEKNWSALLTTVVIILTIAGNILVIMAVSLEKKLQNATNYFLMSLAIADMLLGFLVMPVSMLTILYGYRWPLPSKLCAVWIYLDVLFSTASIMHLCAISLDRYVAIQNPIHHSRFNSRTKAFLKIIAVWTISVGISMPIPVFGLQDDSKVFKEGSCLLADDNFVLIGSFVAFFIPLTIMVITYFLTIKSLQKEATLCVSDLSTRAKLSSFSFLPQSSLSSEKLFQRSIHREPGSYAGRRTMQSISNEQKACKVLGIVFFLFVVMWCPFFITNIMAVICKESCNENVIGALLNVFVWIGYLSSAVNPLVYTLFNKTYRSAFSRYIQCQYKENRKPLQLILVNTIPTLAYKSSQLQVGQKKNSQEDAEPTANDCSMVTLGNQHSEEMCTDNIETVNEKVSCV
Assay: mouse Htr2a agonists via beta-arrestin recruitment, primary screen, cell-based, luminescence (AID 624169);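 note: 0% = plate median of compound wells and 100% = 30 µM serotonin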
Conditions: CHO-K1 mHTR2A beta-arrestin complementation, at 7.6 µM, hits give high values, percent of 30 µM serotonin response

activation, active:
Cc1ccc(NC(=O)CCOc2ccccc2)cc1S(=O)(=O)Nc1ccccc1Cl 15.2%
COc1ccc(NS(=O)(=O)c2cc(C(=O)Nc3ccccc3C(=O)O)ccc2C)cc1 17.9%
Nc1c(N(Cc2ccco2)C(=O)c2cccc(F)c2)c(=O)[nH]c(=O)n1Cc1ccccc1 16.4%
FC(F)(F)COc1nc(N2CCCCC2)nc(N2CCNCC2)n1 25.4%
COc1ccc(C2c3[nH]c4ccccc4c3C[C@H]3C(=O)N(CC(C)C)CC(=O)N23)c(OC)c1 (stereo partly drawn) 26.6%
COc1cccc(OC)c1OCCN1CCN(C(=O)c2ccco2)CC1 14.4%
COc1ccccc1CN1CCN(Cc2cc(OC)c(OC)cc2OC)CC1 25.8%
C/C(=N\NC(=S)NC1CCCCC1)c1ccc(C)o1 21.6%
Oc1ccc(CN2CCN(c3ncccn3)CC2)cc1 30.1%
CN(C)[C@@H]1C(=O)C(C(N)=O)=C(O)[C@@]2(O)C(=O)C3=C(O)c4c(O)ccc(Cl)c4[C@@H](O)[C@H]3C[C@@H]12 15.9%
CC(=O)N1c2ccc(S(=O)(=O)N3CCC(C(=O)NC4CCCCC4C)CC3)cc2CC1C (stereo not drawn) 15.7%
Cc1oc2cc(Br)c(O)c(Br)c2c1C(=O)c1ccccc1 16%
Cc1ccccc1CSCC(=O)NC(=O)NC(C)(C)C 19.9%
O=C(Nc1cccc2cccnc12)c1ccc2sc([C@H]3C[C@H](O)[C@@H](CO)O3)nc2c1 16.7%
O=C(O)c1ccc(S(=O)(=O)N2CCC(Cc3ccccc3)CC2)cc1 22.2%
CNCC(O)c1ccc(O)c(O)c1 (stereo not drawn) 26.5%
C/C(=N\NC(=O)COc1c(C)cccc1C)c1cccs1 14.4%
CC(=O)c1ccc(OCC(=O)N(C)C2CCS(=O)(=O)C2)cc1 (stereo not drawn) 18.4%
OCC1(Cc2ccccc2)CCN(Cc2cc3ccccc3o2)CC1 19.6%

activation, inactive:
O=C(CSc1nnc(N2CCOCC2)n1-c1cccc(F)c1)N1CCN(c2ccccn2)CC1 -5.52%
COc1ccccc1NC(=O)c1ccc(N2CC3CC(C2)c2cccc(=O)n2C3)c(NC(=O)c2cccnc2)c1 (stereo not drawn) 3.35%
COc1cc(NC(=O)COC(=O)c2cc(S(=O)(=O)N3CCOCC3)ccc2F)cc(OC)c1 2.06%
Cc1ccc(CN2CCN(/N=C/c3cccnc3)CC2)c(C)c1 -3.83%
CC(=O)N1CCN(C(=O)c2cc(-c3ccc(Cl)s3)nc3ccccc23)CC1 -0.1%
COc1cc(NC(=O)C2CCN(c3cnccn3)CC2)cc(OC)c1 -2.92%
O=C(CSc1nn(-c2ccc(F)cc2)c(=S)s1)NC1CCS(=O)(=O)C1 (stereo not drawn) -0.71%
CC(C(=O)N1CCc2ccccc21)N(C)CC(=O)Nc1ccc(F)cc1 (stereo not drawn) -3.41%
O=C(O)c1ccccc1Cc1ccc(F)c2ccccc12 -0.35%
CC(=O)N1c2ccc(S(=O)(=O)N3CCC(C(=O)NC4CCCC(C)C4C)CC3)cc2CC1C (stereo not drawn) -2.05%
O=c1oc(-c2ccco2)nc2sc3c(c12)CCCCC3 -3.64%
CC(=O)Nc1cc(-c2ccccc2F)cn2c(-c3cccc(C(F)(F)F)c3)cnc12 1.96%
COC(=O)[C@@H]1CCCN1C(=O)c1cc(COc2cccc3cccnc23)on1 2.24%
CCCCn1c(N)c(N(CC(C)C)C(=O)CN(C)S(=O)(=O)c2ccc(F)cc2)c(=O)[nH]c1=O 2.45%
Cc1cccc(CNC(=O)c2sc(=O)n(Cc3ccccc3C)c2C)c1 -9.77%
COc1ccc(C(=O)COC(=O)c2ccc3ccccc3n2)cc1 -0.68%
Cc1ccc(C2(c3ccc(C)cc3)NC(=O)N(Cc3c(C)noc3C)C2=O)cc1 -0.69%
CCOCCCN1C(=O)C2C(C(=O)Nc3ccc(OCC)cc3)C3C=CC2(O3)C1C(=O)NC1CCCCC1 (stereo not drawn) 6.26%
O=C(CN(Cc1ccc(Br)cc1)S(=O)(=O)c1ccccc1)NCc1ccncc1 -1.63%
O=C(NCc1ccco1)/C(=C/c1ccco1)NC(=O)c1ccccc1 2.71%
COc1ccc(C(C)(C)C)cc1NC(=O)CCN1C(=O)C2CCCCC2C1=O (stereo not drawn) -4.43%
Cc1ccc(C(=O)NC2CC(C)(C)NC(C)(C)C2)c(C)c1 3.41%
Cn1cc(S(=O)(=O)N2CCC(Cc3ccccc3)CC2)c(=O)n(C)c1=O -1.79%
O=C(c1ccco1)N(Cc1nc2ccccc2c(=O)[nH]1)C1CCCC1 3.03%
CNS(=O)(=O)c1cccc(C(=O)OCC(=O)N2c3ccccc3NC(=O)C2(C)C)c1 -2.19%
O=C(CCCCCn1c(=S)[nH]c2ccsc2c1=O)NC1CCCCC1 2.92%
COc1ccc(-c2nnc(SC(C)C(=O)NC3CC3)o2)cc1 (stereo not drawn) -2.06%
O=C(CSc1nnc(Nc2ccccc2F)s1)NC1CCCC1 -5.06%
O=[N+]([O-])c1ccc2oc(-c3cccc(O)c3)nc2c1 -2.7%
CC(C)NC(=O)CSc1nnc(COc2ccccc2Cl)o1 0.27%
Cc1ccc2cc(CCNC(=O)c3ccc4c(c3)OCO4)c(=O)[nH]c2c1 5.29%
CCOc1ccc(/C=C/C(=O)OCC(=O)c2ccccc2OC)cc1OC -3.76%
Cc1ccc(S(=O)(=O)N2CCN(Cc3cccc(C)c3O)CC2)cc1 -3.27%
Cc1ccc2[nH]cc(CCCN3C(=O)c4ccccc4C3=O)c2c1 -2.51%
O=C(CSc1nncs1)NC1CCCc2ccccc21 (stereo not drawn) -0.06%
O=C1CCCc2c1[nH]c1ccc(Br)cc21 1.31%
N=C1c2ccccc2-c2ccccc21 3.53%
CCCCCC(O)(CCN1CCCCC1)c1ccccc1 (stereo not drawn) -1.22%
Cn1cccc1C(=O)OCC(=O)c1ccc(Br)s1 -5.88%
COc1ccc(/C=N/NC(=O)C(C)N(c2ccc(OC)cc2)S(C)(=O)=O)cc1 (stereo not drawn) -1.2%
CCC/C=C(\CCC)C(NC(=O)Cc1ccccc1)c1ccc(C(=O)OC)cc1 (stereo not drawn) -7.9%
COc1cc2sc(C)nc2cc1C -1.33%
N#Cc1c(NC(=O)C2CC(Cl)=CCC2C(=O)O)sc2c1CCCCC2 (stereo not drawn) 5.86%
CCc1ccc(OCC(=O)N(Cc2ccccc2)C2CCS(=O)(=O)C2)cc1 (stereo not drawn) -6.02%
CC(=O)OCCOCn1cnn2c(=O)c(Br)c(C)nc12 1.26%
C=CCNC(=O)CC12CC3CC(C1)CC(CC(=O)NCC=C)(C3)C2 -3.65%
Cc1noc(C)c1COc1ccccc1C(=O)N(C)CC(=O)Nc1cccc(F)c1 -2.16%
COc1ccc(NS(=O)(=O)c2cc(NC(=O)CC(=O)c3ccc([N+](=O)[O-])cc3)ccc2C)cc1 -2.57%
Cc1ccc(C(=O)Nc2ccccc2-c2ccccc2)cc1S(=O)(=O)Nc1ccccc1 5.68%
COC(=O)[C@@]1(Cc2ccc(F)cc2)[C@H]2c3cc(C(=O)N4CCCC4)n(C[C@H](O)CO)c3C[C@H]2CN1C(=O)c1ccccc1 3.75%
CC(=O)C1=C(O)C(=O)N(c2ccc(S(N)(=O)=O)cc2)C1c1ccccc1F (stereo not drawn) 3.54%
COc1cccc(C(=O)n2ccc(-c3cccs3)n2)c1 2.87%
CSc1ccc(NC(=O)N2CC(C)OC(C)C2)cc1 (stereo not drawn) -3.29%
O=C(COC(=O)/C=C/c1cccc(Cl)c1)NCCc1ccccc1 -2.95%
Cc1ccc2nc(NC(=O)C3CCN(S(=O)(=O)c4ccc5c(c4)oc(=O)n5C)CC3)sc2c1 -3.71%
COC(=O)c1ccccc1N=Nc1c(C)[nH][nH]c1=O -4.12%
O=C(Cc1cccs1)NCc1cccc(C(F)(F)F)c1 -6.31%
O=C(COC(=O)CCOc1ccccc1)Nc1cc(S(=O)(=O)N2CCCCC2)ccc1Cl 2.8%
O=C(c1cccs1)n1nc(NCc2ccccc2)nc1NCc1ccccc1 -1.74%
CCn1c(SCC(=O)N/N=C/c2ccccc2OCC(=O)O)nnc1-c1ccc(C(C)(C)C)cc1 6.89%
Cc1cc(OCCN2CCCC2)cc(C(C)C)c1 -5.99%
O=C(c1ccc(Br)o1)N1CCN(CCOc2ccccc2)CC1 -0.54%
CCCCNC(=O)C[C@@H]1C[C@@]2(C(=O)OCC)CCC=C2N(Cc2ccco2)C1=O -3.77%
O=S1(=O)CC(N2CCN(Cc3ccccc3F)CC2)CN1Cc1cn(Cc2ccccc2)nn1 (stereo not drawn) 0.73%
Nc1c(C(=O)O)cnn1-c1ccccc1 2.02%
O=C(Nc1cccc(Cc2ccccc2)c1)Nc1ccc2nc([C@@H]3O[C@H](CO)[C@@H](O)[C@H](O)[C@H]3O)[nH]c2c1 -13%
CCOC(=O)/C=C/c1ccc(C(F)(F)F)cc1S(=O)(=O)NC(C)(C)C -0.74%
CC1(C)CC(=O)C=C(c2ccccc2CO)C1=O 3.89%
CC(C(=O)N(C)CC(=O)Nc1ccccc1C(F)(F)F)N1C(=O)c2ccccc2C1=O (stereo not drawn) -1.36%
COc1ccc(Cn2c(=O)sc3ccccc32)cc1OC 8.35%
CCOCCOC(=O)C1=C(C)N(C)C(=O)NC1c1ccccc1F (stereo not drawn) 1.37%
NCCCC[C@@H]1NC(=O)[C@H](CCC(=O)O)NC(=O)c2cc([N+](=O)[O-])cc(I)c2NCC[C@@H](C(N)=O)NC1=O -1.82%
CCCCN(CC)C(=O)c1ccc2c(c1)OCO2 1.68%
COc1ccc(/C=N/NC(=O)Cn2cc(C(F)(F)F)ccc2=O)cc1 -1.47%
